# Experimental data taken from PubChem BioAssay.
# Experiment: A549 cell viability effects, profiling panel, calcein-AM fluorescence, 48 h, basal (AID 1162); also: test concentration not given here
# Conditions: higher = more signal
row,SMILES,z-score
1,COCC(=C=CC[C@@H](O)c1cccc(OCCO)c1)C[C@@H](O)c1ccccn1,0.492
2,C[C@@]1([C@@H](NC(=O)c2ccc(-c3ccccc3)cc2)c2ccc(Cl)cc2)C[C@H]1C1CCCCC1,-1.18
3,CCc1cccc(NC(=O)O[C@H]2[C@H](OC(=O)Nc3ccccc3-c3ccccc3)[C@@H](OC(=O)Nc3ccccc3-c3ccccc3)[C@@H](OC)O[C@@H]2CO)c1,-4.21
4,C=C[C@H](CO[Si](CC)(CC)CC)N(Cc1ccc(OC(C)=O)c(OC)c1)S(=O)(=O)c1ccc(Br)cc1,-0.217
5,C[C@H]1NC(=O)[C@@]23C(=O)N[C@@H](Cc4ccccc4)C2[C@H](C)[C@@]2(C)O[C@H]2C3/C=C/C/C=C\CNC(=O)[C@@H]2CCCN2C1=O (stereo not given in full),-0.197
6,CCS[C@H]1[C@@H](C(=O)O)[C@H](c2ccc(C)cc2)N(S(=O)(=O)c2ccc(C)cc2)[C@@H]1CC,-0.408
7,COCCOC(=O)N1C(=O)[C@@]2(c3ccccc31)[C@H](C(=O)N1CCc3cc(OC)c(OC)cc3C1)[C@H]1C(=O)O[C@H](c3ccccc3)[C@H](c3ccccc3)N1[C@@H]2c1ccc(OCCO)cc1,1.23
8,[N-]=[N+]=Nc1ccccc1[C@H]1OC(c2ccc(OCCCO)cc2)=N[C@@]1(CCS(=O)(=O)c1ccccc1)C(=O)NCC(O)CO (stereo not given in full),-0.0714
9,[N-]=[N+]=NCc1ccccc1[C@@H]1OC(c2ccc(OCCCO)cc2)=N[C@]1(Cc1ccccc1)C(N)=O,0.88
10,C=C(CCCC)C(=O)CC[C@@H](OC(=O)c1ccccc1-c1ccccc1C(=O)O)c1ccc(OCCO)cc1,-0.465
